This note sets out measurements from ChEMBL document CHEMBL3988442, “University of Dundee, Small-Polar-MMV Screening Library” (2021).

Out of some 69,000 compounds screened, about 1,000 (1.4%) showed an effect of 50% or more. Shown is part of a subset that was picked to be rich in strong results.

The test has as its system Leishmania donovani. Nature of the test: Leishmania intramacrophage assay. It is filed as functional, organism-based. On the set-up: scale not given: in the data most compounds retested in dose-response had high values.

On to `COc1cccc(COCC(=O)N2CCC(CC(N)=O)CC2)c1`, for which the “Percent Effect” value (30 µM, 30.03 µM) was -26.96%.

Take `Cc1c(C)n(-c2ccccn2)c2nc3c(c(N)c12)CCCCC3`: the “Percent Effect” value (30.3 µM, […]) is 70.72%. For `Cc1c(C)n(-c2ccccn2)c2nc3c(c(N)c12)CCCC3`, the “Percent Effect” value (30 µM, 30.03 µM) was 43.5%. On to `Cc1c(C)n(Cc2ccccn2)c2nc3c(c(N)c12)CCCCCC3`, for which the “Percent Effect” value (30.3 µM, […]) amounted to 8.308%.

On to `CC1CN(C)c2ccccc2CN1C(=O)c1ccc[nH]1` (stereo unspecified), for which the “Percent Effect” value (30 µM, 30.03 µM) amounted to 18.04%. For the compound `COCCn1cnc2ccc(NC(=O)c3ccc(OC)cc3)cc2c1=O`, the “Percent Effect” value (30.3 µM, […]) is on record as 23.03%. Same read-out and setting: with `Cn1ccnc1COc1ccc(COC(=O)C2CCCO2)cc1` (stereo unspecified) the figure was -0.4672%; with `Cc1c(CC(C#N)C(=O)Nc2cccc(O)c2)cnn1C` (stereo unspecified), -22.11%; with `COc1ccc(Cl)cc1NC(=O)N1CCc2nc(NC(C)=O)sc2C1`, 55.24%. Still for that read-out and setting: with `COc1ccc(Cl)cc1NC(=O)CN1CCc2nc(NC(C)=O)sc2C1` the figure was -8.893%; with `COC(=O)Nc1nc2c(s1)CN(C(=O)NCc1cccs1)CC2`, -0.9773%. Consider `Cn1ccnc1CN1CCCN(C(=O)c2ccc(O)nc2)CC1`, for which the “Percent Effect” value (30 µM) is 25.73%. On to `Cc1nc2sccn2c1CN(CCCN(C)C)Cc1ccco1.O=C(O)CC(O)(CC(=O)O)C(=O)O`, for which, for the setting “30.3 µM, […]”, the “Percent Effect” value was determined as 41.01%. On to `CC[C@@]1(O)CCN(C(=O)CCc2cnn(C)c2)C[C@H]1O`, for which the “Percent Effect” value (30.3 µM, […]) worked out at 28.56%. Still for that read-out and setting: with `COc1ccc(C(C)NCc2nnc(C)s2)cc1F` (stereo unspecified) the figure was 13.85%. Still for that read-out and setting: with `COc1ccc(C(C)NCCc2ccc(NC(C)=O)cc2)cc1F` (stereo unspecified) the figure was 23.19%; with `COc1ccc(C(C)NCCC(N)=O)cc1F` (stereo unspecified), 52.68%; with `CCSc1cc(C(=O)NCCc2nnc(-c3ccco3)[nH]2)ccn1`, -0.0887%. Still for that read-out and setting: the result for `CN(CCn1nc2ccccn2c1=O)CC(=O)N(C)C1CCCCC1` reads 4.76%; that for `Cc1nc(N2CCCC2)ncc1-c1cc(O)nc(N2CCN(C)CC2)n1`, 59.07%. For `Cc1nc(N2CCCC2)ncc1-c1cc(O)nc(N2CCCC2)n1`, the “Percent Effect” value (30 µM, 30.03 µM) is given as 15.83%. Consider `Cc1nc(N2CCCC2)ncc1-c1cc(O)nc(N2CCCCC2)n1`, for which the “Percent Effect” value (30.3 µM, […]) is -14.51%. On to `CCCS(=O)(=O)NC(=O)c1sc(C2CCCC2)nc1C`, for which the “Percent Effect” value (30.3 µM, […]) came out at 11.93%. Still for that read-out and setting: with `COCCNC(=O)C[C@@H]1COC[C@H]2CN(C(=O)C3CCOCC3)C[C@@H]12` the figure was 11.97%. With `COCCNC(=O)C[C@@H]1COC[C@H]2CN(C(=O)c3cnccn3)C[C@@H]12`, for the setting “30 µM, 30.03 µM”, the “Percent Effect” value worked out at 9.909%. As for `COCCNC(=O)C[C@@H]1COC[C@H]2CN(C(=O)COC)C[C@@H]12`, the “Percent Effect” value (30.3 µM, […]) is reported as 51.2%.

Take `COC(=O)C(c1ccccc1)N(C)C(=O)c1ccnc(C)n1` (stereo unspecified): the “Percent Effect” value (30 µM) amounted to 22.67%. With `Cc1ccccc1-n1ccc2nc(N3CCCC3)ncc2c1=O`, the “Percent Effect” value (30.3 µM, […]) is on record as 13.99%. Same read-out and setting: the result for `CS(=O)(=O)CC(=O)N(CCN1CCOCC1)Cc1ccco1` reads -78.1%. As for `Cn1cncc1CNC1CC2(CCN(CC3CC3)CC2)c2ccccc21.O=C(O)C(F)(F)F.O=C(O)C(F)(F)F` (stereo unspecified), where the note is “30.3 µM, […]”, the “Percent Effect” value stood at 22.11%. In the case of `COCCN1CCC2(CC1)CC(NC(=O)CN(C)C)c1ccccc1O2.O=C(O)C(F)(F)F.O=C(O)C(F)(F)F` (stereo unspecified), the “Percent Effect” value (30.3 µM, […]) was 52.21%. On to `Cc1ccc2c(c1)C(N1CCOCC1)CC21CCNCC1` (stereo unspecified), for which the “Percent Effect” value (30.3 µM, […]) worked out at 55.92%. On to `COCCN1CCC2(CC1)CC(NC(=O)CC1CC1)c1ccccc1O2.O=C(O)C(F)(F)F` (stereo unspecified), for which, where the note is “30.3 µM, […]”, the “Percent Effect” value is reported as -12.69%.

With `COCC(=O)NC1CC2(CCN(CCO)CC2)c2ccccc21.O=C(O)C(F)(F)F` (stereo unspecified), for the setting “30.3 µM, […]”, the “Percent Effect” value came out at 8.463%. The same measure, in the same setting: with `Cc1ccc(CNC2CC3(CCN(CCO)CC3)c3ccccc32)s1.O=C(O)C(F)(F)F.O=C(O)C(F)(F)F` (stereo unspecified) the figure was 81.48%.

Take `CCC(=O)N1CCC2(CC1)CC(N1CCOCC1)c1cc(C)ccc12.O=C(O)C(F)(F)F` (stereo unspecified): under “30.3 µM, […]”, the “Percent Effect” value is reported as 12%.

On to `Cc1cccc(CNC2CC3(CCN(CCO)CC3)c3ccccc32)n1.O=C(O)C(F)(F)F.O=C(O)C(F)(F)F` (stereo unspecified), for which the “Percent Effect” value (30.3 µM, […]) was 9.361%.

Turning to `COCCN1CCC2(CC1)CC(NCc1cncn1C)c1ccccc12.O=C(O)C(F)(F)F.O=C(O)C(F)(F)F` (stereo unspecified), for the setting “30.3 µM, […]”, the “Percent Effect” value was 17.77%. As to `Cc1ccc2c(c1)C1(CCNCC1)CC2N1CCOCC1` (stereo unspecified), the “Percent Effect” value (30.3 µM, […]) is given as 11.46%. Same read-out and setting: the result for `COCCN1CCC2(CC1)CC(NC(=O)COC)c1ccccc1O2.O=C(O)C(F)(F)F` (stereo unspecified) reads 15.07%; that for `COCCN1CCC2(CC1)CC(NCc1ccc(C)s1)c1ccccc12.O=C(O)C(F)(F)F.O=C(O)C(F)(F)F` (stereo unspecified), 59.95%; that for `CCn1nccc1CNC(=O)C1CCCO1` (stereo unspecified), 2.08%. `CNc1oc(-c2ccc(OC)c(S(=O)(=O)N3CCCC3)c2)nc1C#N`: the “Percent Effect” value (30.3 µM, […]) came to 16.63%.

Take `CC(=O)N1CCC2(CC1)CC(NS(C)(=O)=O)c1ccccc1O2` (stereo unspecified): the “Percent Effect” value (30.3 µM, […]) was 6.966%. On the same count and under the same terms, with `O=C(NCc1cccs1)c1nc2c(o1)CN(c1ncccn1)C2` the figure was 27.75%; with `CCn1c(CC2CCN(C(=O)c3ccnn3C)CC2)n[nH]c1=O`, 15.21%. For the compound `Cc1csc(CNC(=O)NCC(O)c2cccc(Cl)c2)n1` (stereo unspecified), where the note is “30 µM, 30.03 µM”, the “Percent Effect” value turned out to be 17.1%.

On to `CCCN(C(=O)c1csnn1)C1CCCN(Cc2ccccc2)C1` (stereo unspecified), for which the “Percent Effect” value (30.3 µM, […]) amounted to 11.65%. Same read-out and setting: with `COCCN1CCC2(CC1)CC(N1CCOCC1)c1ccc(C)cc12.O=C(O)C(F)(F)F.O=C(O)C(F)(F)F` (stereo unspecified) the figure was 56.38%. Same read-out and setting: the result for `CC(=O)N1CCC2(CC1)CC(N1CCOCC1)c1ccc(C)cc12.O=C(O)C(F)(F)F` (stereo unspecified) reads 29.16%; that for `COCCN1CCC2(CC1)CC(N1CCOCC1)c1cc(C)ccc12.O=C(O)C(F)(F)F.O=C(O)C(F)(F)F` (stereo unspecified), 13.44%.
